Source: PubChem (Sanford-Burnham Center for Chemical Genomics)
tim10-1 inh – growth inhibitors of tim10-1 mutant yeast, primary screen, luminescence, uHTS | inhibition, % at 20 µM | AID 463190, 2010 | S. cerevisiae tim10-1 ts strain growth, BacTiter-Glo, 24 h | 2.2% of 330,000 active;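 active = inhibition of at least 40%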;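 also: mutant grown at 25 °C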
NALP1 inh – NALP1 inflammasome inhibitors in reconstituted yeast, colorimetric, S. cerevisiae, triplicate retest | S. cerevisiae NALP1/ASC/caspase-1 growth, X-gal OD620, 72 h | inhibition, % at 10 µM | 0.61% of 280,000 active | AID 2071, 2009; in the data active = inhibition mostly above about 24%, no sharp cut-off; inactive = mostly below about 32%
TIM10 inh – growth inhibitors of isogenic TIM10 control yeast, primary screen, counter-screen for tim10-1 yeast inhibitor project, luminescence, uHTS | S. cerevisiae TIM10 strain growth, BacTiter-Glo luminescence, 24 h | inhibition, % at 10 µM | 1.4% of 330,000 active;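 active = inhibition of 40% or more at the single tested concentration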;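 also: wild-type TIM10 isogenic control strain grown at permissive 25 °C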
tim23-1 inh – growth inhibitors of tim23-1 mutant yeast, primary screen, luminescence, uHTS | 1.3% of 330,000 active | AID 463212, 2010 | S. cerevisiae tim23-1 growth, BacTiter-Glo luminescence, 24 h | inhibition, % at 20 µM;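 active = growth inhibition of the mutant yeast at or above 50%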;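 also: temperature-sensitive mutant grown at 25 °C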
NALP3 yeast inh – NALP3 inflammasome inhibitors in reconstituted yeast, primary screen, luminescence, uHTS. Yeast reconstituted NLRP3/ASC/caspase-1, beta-gal luminescence, 24 h. inhibition, % at 10 µM. 0.39% of 330,000 active;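 active = inhibition of 50% or more; inactive = inhibition below 50%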
NALP3 confirm – NALP3 inhibitors retested in yeast, confirmation, luminescence, single concentration; yeast expressing human NALP3; 81% of 1,300 active; shares compounds with NALP3 yeast inh; inhibition, % at 10 µM; in the data active = inhibition above about 48%
Casp1-ASC yeast – CASP1-PYCARD signaling inhibition in yeast, confirmatory test, counterassay for NLRP3 inhibitor program, one-dose; shares compounds with NALP3 yeast inh; yeast expressing Caspase-1-ASC, luminescence counter screen; inhibition, % at 10 µM; 66% of 1,000 active
NALP3 retest – NALP3 inhibitors in yeast, repeat test, confirmation, luminescence, single concentration, retest; shares compounds with NALP3 yeast inh; yeast expressing human NALP3, luminescence read-out; inhibition, % at 10 µM; 53% of 1,000 active; AID 488794, 2010
A number is an active result. The list is not random: actives were taken first. Their share in the collection is about 4.1%. Rule as the data show it, unless noted: active = inhibition above about 50%; inactive = the rest.

Screening O=C(CCN1CCN(c2ccccc2F)CC1)Nc1cccc(F)c1 returned tim10-1 inh inactive, NALP1 inh inactive, TIM10 inh inactive, tim23-1 inh inactive and NALP3 yeast inh inactive.
For COc1cccc(C(=O)NC2CCCc3c2cnn3-c2ccc(C)c(C)c2)c1OC (stereo not given) the results were tim10-1 inh inactive, NALP1 inh inactive, TIM10 inh inactive, tim23-1 inh inactive and NALP3 yeast inh inactive.
Oc1ccc(N=Nc2ccc3c(c2)OCCO3)c2cccnc12 was read as tim10-1 inh inactive, NALP1 inh inactive, TIM10 inh inactive, tim23-1 inh inactive and NALP3 yeast inh inactive.
`CN(C)C(=O)c1ccc(NC(=O)COC(=O)C2(c3ccccc3)CCCC2)cc1` gave tim10-1 inh inactive, TIM10 inh inactive, tim23-1 inh inactive and NALP3 yeast inh inactive.
`CN(CC(=O)Nc1ccc(C#N)cc1)Cc1ccc(Cl)cc1Cl` gave tim10-1 inh inactive, NALP1 inh inactive, TIM10 inh inactive, tim23-1 inh inactive, NALP3 yeast inh 65, NALP3 confirm 59, Casp1-ASC yeast 59 and NALP3 retest inactive.
For O=C(NCCCCc1ccccc1)c1ccc(Br)cc1 the results were tim10-1 inh inactive, NALP1 inh inactive, TIM10 inh inactive, tim23-1 inh inactive, NALP3 yeast inh 58.7, NALP3 confirm 60.8, Casp1-ASC yeast inactive and NALP3 retest inactive.
`COc1ccccc1-c1noc2ncnc(Nc3cccc(C)c3)c12` gave tim10-1 inh inactive, NALP1 inh inactive, TIM10 inh inactive, tim23-1 inh inactive, NALP3 yeast inh 64, NALP3 confirm 71, Casp1-ASC yeast 60 and NALP3 retest inactive.
O=C(COc1ccc(Br)cc1Cl)NC1CCCCC1 was read as tim10-1 inh inactive, NALP1 inh inactive, TIM10 inh inactive, tim23-1 inh inactive, NALP3 yeast inh 53 and NALP3 confirm inactive.
CCc1ccccc1NC(=O)c1cc(-c2cccs2)on1 was read as tim10-1 inh inactive, NALP1 inh inactive, TIM10 inh inactive, tim23-1 inh inactive, NALP3 yeast inh 56.5, NALP3 confirm 65.0, Casp1-ASC yeast 59.0 and NALP3 retest 59.8.
For O=C(c1cc(-c2cccc(Cl)c2)on1)N1CCCC1 the results were tim10-1 inh inactive, NALP1 inh inactive, TIM10 inh inactive, tim23-1 inh inactive, NALP3 yeast inh 59, NALP3 confirm 77, Casp1-ASC yeast 76 and NALP3 retest 64.
Screening Cc1c(C(=O)NCC2COc3ccccc3O2)oc2ccc(S(=O)(=O)N3CC(C)CC(C)C3)cc12 (stereo not given) returned tim10-1 inh inactive, NALP1 inh inactive, TIM10 inh inactive, tim23-1 inh inactive and NALP3 yeast inh inactive.
Cc1cccc(NC(=O)c2cnc3sccn3c2=O)c1 was read as tim10-1 inh inactive, NALP1 inh inactive, TIM10 inh inactive, tim23-1 inh inactive, NALP3 yeast inh 56.4, NALP3 confirm 66.2, Casp1-ASC yeast 52.2 and NALP3 retest inactive.
CCc1sc(C(=O)Nc2nc(C)cs2)cc1C was read as tim10-1 inh inactive, NALP1 inh inactive, TIM10 inh inactive, tim23-1 inh inactive, NALP3 yeast inh 56, NALP3 confirm 72, Casp1-ASC yeast 66 and NALP3 retest 54.
CC1CCN(S(=O)(=O)c2cccc(-c3cn4cc(Cl)ccc4n3)c2)CC1 was read as tim10-1 inh inactive, NALP1 inh inactive, TIM10 inh inactive, tim23-1 inh inactive, NALP3 yeast inh 64, NALP3 confirm 75, Casp1-ASC yeast inactive and NALP3 retest inactive.
`CC(C)(C)c1ccc(C(=O)NNc2ccc(F)cc2F)cc1` gave tim10-1 inh inactive, TIM10 inh inactive, tim23-1 inh inactive, NALP3 yeast inh 53 and NALP3 confirm inactive.
CCOC(=O)c1nc(C)nc(Sc2n[nH]c(-c3cc(Cl)cc(Cl)c3)n2)c1C was read as tim10-1 inh inactive, TIM10 inh inactive, tim23-1 inh inactive, NALP3 yeast inh 51.4 and NALP3 confirm inactive.
Screening NC(N)=N/N=C/c1ccccc1 returned tim10-1 inh inactive, NALP1 inh inactive, TIM10 inh inactive, tim23-1 inh inactive and NALP3 yeast inh inactive.
For CC(=O)NC(=S)Nc1cccc([N+](=O)[O-])c1 the results were tim10-1 inh inactive, NALP1 inh inactive, TIM10 inh inactive, tim23-1 inh inactive and NALP3 yeast inh inactive.
`Cn1c(N2CCOCC2)c(/C=N/O)c2ccccc21` gave tim10-1 inh inactive, NALP1 inh inactive, TIM10 inh inactive, tim23-1 inh inactive and NALP3 yeast inh inactive.
For NCCCn1c(C(=O)c2ccc(Cl)cc2)c2ccc([N+](=O)[O-])cc2[n+]1[O-] the results were tim10-1 inh inactive, TIM10 inh inactive, tim23-1 inh inactive and NALP3 yeast inh inactive.
For Oc1ccc(N=Nc2ccc3c(c2)OCCO3)c(O)c1 the results were tim10-1 inh inactive, TIM10 inh inactive, tim23-1 inh inactive, NALP3 yeast inh 50 and NALP3 confirm 66.
For O=C(Cc1ccccc1)NCC(=O)N/N=C/c1ccc([N+](=O)[O-])s1 the results were tim10-1 inh inactive, NALP1 inh inactive, TIM10 inh inactive, tim23-1 inh inactive and NALP3 yeast inh inactive.
For CCOc1ccccc1C(=O)N1CCCCC1C (stereo not given) the results were tim10-1 inh inactive, NALP1 inh inactive, TIM10 inh inactive, tim23-1 inh inactive and NALP3 yeast inh inactive.
Screening Cc1ccc(N2CN(Cc3ccco3)CNC2=S)c(C)c1 returned tim10-1 inh inactive, NALP1 inh inactive, TIM10 inh inactive, tim23-1 inh inactive and NALP3 yeast inh inactive.
For Cc1cc2nc(N3C(=O)CNC3=S)sc2cc1C the results were tim10-1 inh inactive, NALP1 inh inactive, TIM10 inh inactive, tim23-1 inh inactive, NALP3 yeast inh 69 and NALP3 confirm 82.
`O=C(NC(=S)/C(=C1\CCCCCN1)[N+](=O)[O-])c1ccccc1` gave tim10-1 inh inactive, TIM10 inh inactive, tim23-1 inh inactive, NALP3 yeast inh 58.7, NALP3 confirm 54.2, Casp1-ASC yeast 64.2 and NALP3 retest inactive.
Screening CCc1noc(C)c1C(=O)N1CCN(S(=O)(=O)c2cccs2)CC1 returned tim10-1 inh inactive, TIM10 inh inactive, tim23-1 inh inactive and NALP3 yeast inh inactive.
Screening CN1CCN(c2oc(COc3ccc(-c4ccccc4)cc3)nc2C#N)CC1 returned tim10-1 inh inactive, NALP1 inh inactive, TIM10 inh inactive, tim23-1 inh inactive, NALP3 yeast inh 60, NALP3 confirm 50, Casp1-ASC yeast 76 and NALP3 retest 65.
For C=CCn1c(SCC(=O)Nc2cccc(S(N)(=O)=O)c2)nnc1C1CCCCC1 the results were tim10-1 inh inactive, TIM10 inh inactive, tim23-1 inh inactive and NALP3 yeast inh inactive.
Screening C(=C\c1ccccc1)/CSc1nnc(-c2cnccn2)n1Cc1ccco1 returned tim10-1 inh inactive, NALP1 inh inactive, TIM10 inh inactive, tim23-1 inh inactive and NALP3 yeast inh inactive.
